# Measured values: PubChem BioAssay (Tox21)
# Values joined by “and” are separate entries in the source; they are usually repeats but may differ in a detail not shown here. Equal entries are not always repeated. Records with an inconclusive call do not appear. Active and inactive are the calls of the source. Calls come from the whole dose curve; as a rule, active = well fitted cell-killing curve with a large enough effect in the repeat runs; inconclusive = weak or mixed curves; inactive = no such curve, though single readings can be large or run the other way. Positions of bridges follow the written chain, without caps; N, C: chain ends. Non-standard residues stand in square brackets, D forms with d. Residues, ends and D or L forms follow the SMILES beside them. ξ: configuration not given here. *: point of attachment. d(aThr) = C[C@@H](O)[C@@H](N)C(=O)O; ξThr(3R) = C[C@@H](O)C(N)C(=O)O; X3 = CC[C@@H](C)CCCCC(=O)*; dDab = NCC[C@@H](N)C(=O)O
# Assay: qHTS assay for identifying genotoxic compounds that show differential cytotoxicity against isogenic chicken DT40 cell lines with known DNA damage response pathways - Rad54/Ku70 mutant cell line (AID 743015); note: nearly all actives have a fitted effect of over 60% in size
# Conditions: DT40 Rad54/Ku70 mutant viability, CellTiter-Glo, 40 h; series mostly up to 66.8 µM; activity change, negative = cytotoxicity: at the top concentration
# Source text: National Center for Advancing Translational Sciences [NCATS]
# NIH Chemical Genomics Center [NCGC]
# U.S. Environmental Protection Agency [EPA]
# National Institutes of Environmental Health Sciences [NIEHS]
# National Toxicology Program [NTP]
# U.S. Food and Drug Administration [FDA]
# DNA repair pathways play a critical role in cellular homeostasis by repairing DNA damage induced by endogenous processes and xenobiotics. Isogenic chicken DT40 cell lines deficient in different DNA repair pathways can be used to identify genotoxic compounds and aid in characterizing the nature of the DNA damage induced. Two DNA repair-deficient cell lines with disrupted genes, Rad54/Ku70 or Rev3, were used to screen the Tox21 10K compound library. Possible genotoxicity was based on the presence of a significant increase in cytotoxicity in one or more of the DNA repair-deficient cell lines compared to that observed in the parental DNA repair-proficient cell line. CellTiter Glo viability assay (Promega, Madison, WI) was used to measure cell viability in these cells after compound treatment. This assay includes the data from the Rad54/Ku70 mutant cell line.
# Tox21 Assay Protocol Summary:
# 300 DT40 mutant cells in 5 uL/well were dispensed into white, solid-bottom 1536-well plates using a Multidrop Combi (ThermoFisher Scientific, Waltham, MA) dispenser. After the assay plates were incubated at 37 C/5% CO2 for approximately 0.5 hour, 23 nL of compounds dissolved in DMSO, positive controls or DMSO only was transferred into the assay plate by a pintool work station (Kalypsys, San Diego, CA). The assay plates were incubated at 37 C/5% CO2 for 40 hours. After 5 uL per well of CellTiter-Glo reagent was added into each well of the assay plates, the plates were incubated for 30 min at room temperature and the luminescence intensity of the plates was measured using a ViewLux (PerkinElmer, Shelton, CT) plate reader.
# % is set by controls: 0 for no effect and ±100 for the full control effect; potency is the fitted concentration of half-maximal effect.
Compound,"activity change, negative = cytotoxicity",Potency
COc1ccc(/C=C/C(=O)OCCC(C)C)cc1,-19.1% (inactive),
CC[C@@H](C)CCCCC(=O)N[C@H](CCN)C(=O)N[C@@H](C(=O)N[C@H](CCN)C(=O)N[C@@H]1CCNC(=O)C([C@@H](C)O)NC(=O)[C@@H](CCN)NC(=O)[C@@H](CCN)NC(=O)[C@@H](CC(C)C)NC(=O)[C@@H](Cc2ccccc2)NC(=O)[C@@H](CCN)NC1=O)[C@@H](C)O (stereo partly drawn) (X3-[dDab][d(aThr)][dDab][dDab][dDab][dF][dL][dDab][dDab][ξThr(3R)]; lactam 4-C),-7.81% (inactive),
O=C(Nc1ccc(/C=C/c2ccc(NC(=O)c3cc(S(=O)(=O)O)c4cccnc4c3O)cc2S(=O)(=O)O)c(S(=O)(=O)O)c1)c1cc(S(=O)(=O)O)c2cccnc2c1O,,29.8 µM (active)
CN1[C@@H]2CC[C@H]1CC(OC(c1ccccc1)c1ccccc1)C2 (stereo not given in full),,8.41 µM (active) and 23.7 µM (active) and 11.9 µM (active)
NC(=O)c1ccc[n+]([C@@H]2O[C@H](COP(=O)([O-])OP(=O)(O)OC[C@H]3O[C@@H](n4cnc5c(N)ncnc54)[C@H](O)[C@@H]3O)[C@@H](O)[C@H]2O)c1,17.4% [at 30.7 µM] (inactive),
C=C1CC[C@@H]2[C@](C)(CO)[C@H](O)CC[C@@]2(C)[C@@H]1C/C=C1/C(=O)OC[C@H]1O,,5.96 µM (active)
CC(=O)OC[C@H]1O[C@@H](O[C@H]2[C@H](O)[C@@H](OC(=O)c3ccccc3C(=O)O)[C@H](O)O[C@@H]2COC(C)=O)[C@H](O)[C@@H](OC(=O)c2ccccc2C(=O)O)[C@@H]1O,6.27% (inactive),
CCc1ccc2c(c1)N(CC(C)CN(C)C)c1ccccc1S2 (stereo not given),,8.41 µM (active)
COc1cc(Br)c(C[N+]2(CCOCCC3CCC4CC3C4(C)C)CCOCC2)cc1OC (stereo not given),,2.66 µM (active)
C=C1/C(=C\C=C2/CCC[C@]3(C)[C@@H]([C@H](C)OCCC(C)(C)O)CC[C@@H]23)C[C@@H](O)C[C@@H]1O,,13.3 µM (active)
Cc1cc(C(=O)NNCc2ccccc2)no1,9.58% [at 30.7 µM] (inactive),
O=C(Nc1ccc(O)cc1)c1ccccc1O,0.138% (inactive),
CCCCCCCCCCCCCCCCCCCCCC(=O)Nc1ccn([C@@H]2O[C@H](CO)[C@@H](O)[C@@H]2O)c(=O)n1,,26.6 µM (active)
CCOC(=O)COc1ccc2c(C)c(CCN(CC)CC)c(=O)oc2c1,5.21% (inactive),
Nc1ncnc(Nc2ccc(Cl)cc2)n1,1.85% (inactive),
CN[C@@H]1[C@H](O[C@H]2[C@H](O[C@H]3[C@H](O)[C@@H](O)[C@H](N=C(N)N)[C@@H](O)[C@@H]3N=C(N)N)O[C@@H](C)[C@]2(O)C=O)O[C@@H](CO)[C@H](O)[C@H]1O,15.6% (inactive),
O=C(O)C1=C(CSc2nnnn2CS(=O)(=O)O)CS[C@@H]2[C@H](NC(=O)[C@H](O)c3ccccc3)C(=O)N12,0.281% (inactive),
O=C(Nc1ccc(Br)cc1)c1cc(Br)c(Br)s1,,26.6 µM (active)
CC1(C)C2CC[C@]3(C)[C@H](C(=O)C=C4[C@@H]5C[C@@](C)(C(=O)O)CC[C@]5(C)CC[C@]43C)[C@@]2(C)CC[C@@H]1O[C@H]1O[C@H](C(=O)O)[C@@H](O)[C@H](O)[C@H]1O[C@@H]1O[C@H](C(=O)O)[C@@H](O)[C@H](O)[C@H]1O (stereo not given in full),3.38% (inactive),
CN[C@@H]1[C@@H](O)[C@@H](O[C@@H]2[C@@H](O)[C@H](OC3OC(CN)=CCC3N)[C@@H](N)C[C@H]2N)OC[C@]1(C)O (stereo not given in full),7.85% [at 30.7 µM] (inactive),

Compound,"activity change, negative = cytotoxicity",Potency
CN(C)CC/C=C1/c2ccccc2CSc2ccccc21,,12.7 µM (active)
CCC(=O)OCC(=O)[C@@]1(OC(=O)CC)[C@@H](C)C[C@H]2[C@@H]3CCC4=CC(=O)C=C[C@]4(C)[C@@]3(Cl)[C@@H](O)C[C@@]21C,,13.3 µM (active)
CCCCCCCCCCCCCCCC(=O)OC[C@@H](COP(=O)([O-])OCC[N+](C)(C)C)OC(=O)CCCCCCCCCCCCCCC,3.02% (inactive),
C/C=C1\NC(=O)[C@H]2CSSCC/C=C/[C@H](CC(=O)N[C@H](C(C)C)C(=O)N2)OC(=O)C(C(C)C)NC1=O (stereo not given in full),,0.0017 µM (active)
C[C@H](CSC(=O)c1ccccc1)C(=O)N1C[C@@H](Sc2ccccc2)C[C@H]1C(=O)O,2.17% (inactive),
CN1CCCC(CN2c3ccccc3Sc3ccccc32)C1 (stereo not given),,9.44 µM (active)
FCOC(C(F)(F)F)C(F)(F)F,1.56% (inactive),
O=C(CCCN1CCC(n2c(=S)[nH]c3ccccc32)CC1)c1ccc(F)cc1,,16.8 µM (active)
OCCN1CCN(CC/C=C2/c3ccccc3Sc3ccc(Cl)cc32)CC1,,11.4 µM (active)
Cc1ncc(C[n+]2csc(CCOP(=O)(O)OP(=O)(O)O)c2C)c(N)n1,4.05% (inactive),
CC(C)(C)C1(O)CCN2CC3c4ccccc4CCc4cccc(c43)C2C1 (stereo not given),,11.9 µM (active)
CCCCCc1ccc(C)cc1O,-6.54% (inactive),
COC(=O)CCC(=O)CN,4.62% (inactive),
CC(=O)Nc1ccc(OC(=O)c2ccccc2O)cc1,3.28% (inactive),
CC(C)C[C@H](NC(=O)[C@@H](Cc1c[nH]c2ccccc12)NC(=O)[C@H](Cc1ccc(O)cc1)NC(=O)[C@H](CO)NC(=O)[C@H](Cc1c[nH]c2ccccc12)NC(=O)[C@H](Cc1cnc[nH]1)NC(=O)[C@@H]1CCC(=O)N1)C(=O)N[C@@H](CCCN=C(N)N)C(=O)N1CCC[C@@H]1C(=O)NCC(N)=O,6.02% (inactive),
CCC[C@@]1(CCc2ccccc2)CC(O)=C([C@H](CC)c2cccc(NS(=O)(=O)c3ccc(C(F)(F)F)cn3)c2)C(=O)O1,-5.71% (inactive),
Cc1ncc(COP(=O)(O)O)c(CN)c1O,13.2% (inactive),
CCCCC[C@H](O)/C=C/[C@@H]1[C@H]2C/C(=C/CCCC(=O)O)O[C@H]2C[C@H]1O,-4% (inactive),
CC(=O)N[C@@H]1C(O[C@H]2O[C@H](C(=O)O)C(O)[C@H](O)[C@H]2O)[C@H](O)[C@@H](CO)O[C@H]1O[C@@H]1C(C(=O)O)O[C@@H](O[C@H]2[C@H](O)[C@@H](CO)OC(O)[C@@H]2NC(C)=O)[C@H](O)[C@H]1O (stereo not given in full),-13% (inactive),
COC(=O)[C@H]1[C@H]2C[C@@H]3c4[nH]c5ccccc5c4CCN3C[C@H]2C[C@@H](OC(=O)c2cc(OC)c(OC)c(OC)c2)[C@@H]1OC,,1.68 µM (active) and 26.6 µM (active)
